DT40 TDP1 no CPT: qHTS for Inhibitors of human tyrosyl-DNA phosphodiesterase 1 (TDP1): qHTS in cells in absence of CPT. DT40 Tdp1-/- hTDP1 cells, no CPT, ATP luminescence, 48 h. Potency, µM (highest dose often 46.2 µM), inactives show at the highest dose activity change, negative = growth inhibition, most hits filed as inhibitors. hit rate 15% among 420,000. AID 686978, 2013; also: nearly all actives have a fitted effect of over 55% in size
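Growth kinetics read by CellTiter-Glo luminescence after ≥48 hr at 37 °C. Cells: DT40 Tdp1-/- stably carrying human TDP1, 400 per well, compound exposure in the absence of CPT (DMSO vehicle).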
TDP1 cell CPT: DT40-hTDP1 cell growth loss with CPT. hit rate 12% among 420,000. AID 686979. Potency, µM (highest dose often 46.2 µM), for the others: top-dose activity change, negative = growth inhibition, usual class: inhibitors. chicken DT40 Tdp1-/-;hTDP1 cells + 20 nM CPT, ATP luminescence, 48 h; also: nearly all actives have a fitted effect of over 55% in size
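Chicken DT40 Tdp1-/- cells stably complemented with human TDP1 were seeded at 400 cells/well in medium containing 20 nM camptothecin, exposed to pin-transferred compounds, and grown at 37 °C for at least 48 hr. Viability was read as ATP luminescence.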
ELG1 DNA repair: blocks ELG1-dependent DNA repair in HEK293T cells; HEK293T ELG1-luciferase reporter, luminescence, 16 h; DNA damage induced by 5-fluorouridine; Potency, µM (series often up to 46.1 µM), inactives show top-dose activity change, negative = inhibition, actives largely listed as inhibitors; hit rate 2.3% among 330,000; AID 504467; also: nearly all actives have a fitted effect of over 55% in size
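Overnight (16 hr) co-exposure of 2,000 cells/well to 5-fluorouridine and compound at 37 °C preceded detection. Luciferase was quantified via ONE-Glo luminescence; loss of signal denotes inhibition.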
RORgamma inh: ROR gamma (mouse) transcription inhibition; Potency, µM (top dose mostly 53.6 µM), inactives show at the top dose activity change, negative = inhibition, hits mostly inhibitors; hit rate 5.4% among 310,000; Drosophila S2 Gal4-RORgamma UAS-luciferase reporter, 20 h; also: nearly all actives have a fitted effect of over 60% in size
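In this cell-based reporter format, copper sulfate (700 uM final) drives Gal4–ROR gamma fusion expression from a metallothionein promoter in Drosophila Schneider cells; compounds preincubated 1 hr, reporter read after 20 hr at ambient temperature.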
12-LOX inh: blocks human arachidonate 12S-lipoxygenase. P18054. purified 12hLO, xylenol orange hydroperoxide absorbance. Potency, µM (titrated, usually from 108 µM), for inactives: at the highest dose activity change, negative = inhibition, usual class: inhibitors. hit rate 1.1% among 580,000
Target sequence (P18054 whole entry, looked up): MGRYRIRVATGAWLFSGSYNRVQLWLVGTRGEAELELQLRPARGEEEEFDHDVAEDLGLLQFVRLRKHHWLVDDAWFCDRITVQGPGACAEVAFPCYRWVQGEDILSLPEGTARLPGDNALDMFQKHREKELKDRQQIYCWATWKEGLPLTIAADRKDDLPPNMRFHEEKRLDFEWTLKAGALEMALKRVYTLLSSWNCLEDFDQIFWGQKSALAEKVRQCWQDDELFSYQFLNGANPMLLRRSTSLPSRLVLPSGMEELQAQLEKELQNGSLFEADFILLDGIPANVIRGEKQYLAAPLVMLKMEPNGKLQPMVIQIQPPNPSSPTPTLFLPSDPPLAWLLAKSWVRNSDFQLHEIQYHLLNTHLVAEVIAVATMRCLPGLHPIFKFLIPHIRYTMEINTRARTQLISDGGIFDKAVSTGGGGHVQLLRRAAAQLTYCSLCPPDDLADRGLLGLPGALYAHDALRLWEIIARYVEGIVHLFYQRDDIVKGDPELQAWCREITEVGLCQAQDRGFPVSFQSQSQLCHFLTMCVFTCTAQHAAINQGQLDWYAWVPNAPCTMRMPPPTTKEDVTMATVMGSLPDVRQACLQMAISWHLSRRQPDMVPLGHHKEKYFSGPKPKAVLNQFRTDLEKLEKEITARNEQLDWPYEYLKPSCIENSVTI
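Purified human 12hLO at 150 nM in 25 mM Hepes, 0.01% Triton X-100, pH 7.0, preincubated 15 min at room temperature with compound. Reaction started with 40 uM arachidonic acid, 30 min at room temperature. Hydroperoxide measured by Fe-xylenol orange, 573/405 nm absorbance ratio.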
VP16 counter: Gal4-VP16 reporter inhibition counter-screen; Drosophila S2 Gal4-VP16 UAS-luciferase, luminescence, 20 h; Potency, µM (highest dose often 53.6 µM), inactives show top-dose activity, negative = inhibition, most hits filed as inhibitors; hit rate 3.5% among 310,000; AID 2546;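 also: Gal4-VP16 expression switched on by copper sulfate through the metallothionein promoter; nearly all actives have a fitted effect of over 50% in size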
Numbers without * were called inactive; [ ] = another dose, or the depositor's remark. Sampled rows, rich in hits. Any-hit rate of the full collection: about 15%. Calls follow the shape of the dose curve; as a rule, active = well fitted curve in the direction sought with a large enough effect; inconclusive = small, poorly fitted or top-dose-only effect, or another doubt; inactive = no such curve, though single readings can be large; an effect the other way counts as inactive or inconclusive. % is scaled to controls: 0 for no effect and ±100 for the full control effect; potency is read from the fitted curve at half-maximal effect.

Results for Cc1ccc(NC(=S)N(CCN2CCOCC2)Cc2cc3cc4c(cc3[nH]c2=O)OCCO4)cc1 ?
DT40 TDP1 no CPT: inconclusive; TDP1 cell CPT: inconclusive; ELG1 DNA repair: -27%; RORgamma inh: 5%; 12-LOX inh: -9%; VP16 counter: 7%

How did CCOCCSc1nnc(-c2nn(Cc3ccccc3)c(=O)c3ccccc23)o1 do in these assays?
12-LOX inh: 28µM*

What do the screens show for `Cn1cc(C(=O)NC2CCN(Cc3ccccc3)CC2)c2ccccc21`?
12-LOX inh: 29%

Results for COc1ccc(C(NC(=O)C2CCN(Cc3ccc(Oc4ccccc4)cc3)CC2)c2ccccc2C)cn1 (configuration not stated) ?
DT40 TDP1 no CPT: 18µM*; TDP1 cell CPT: 21µM*; 12-LOX inh: inconclusive

What do the screens show for `Cc1cc(C)n2nc(SC(C)C(=O)Nc3cc(Cl)ccc3Cl)nc2n1` (configuration not stated)?
12-LOX inh: 0%

What do the screens show for `Cc1ccc(NC(=O)C2CCN(S(=O)(=O)c3ccc(N4CCCC4=O)cc3)CC2)cc1Cl`?
DT40 TDP1 no CPT: 4.1µM*; TDP1 cell CPT: 5.8µM*; ELG1 DNA repair: inconclusive; RORgamma inh: inconclusive; 12-LOX inh: -8%; VP16 counter: 3.2µM*

Results for COc1ccc(Br)cc1Cn1nnc(C(=O)Nc2cc(C)ccc2OC)c1N ?
12-LOX inh: -35%

What do the screens show for `O=C(/C=C/c1cccnc1)c1cc2ccc1CCc1ccc(cc1)CC2`?
12-LOX inh: 22%

What do the screens show for `COc1ccccc1OCCNC(=O)C1CCCN(Cc2ccncc2)CCC(=O)NCC1` (configuration not stated)?
12-LOX inh: 24%

Results for CCC(C)OC(=O)COc1ccc2c(=O)c(-c3ccccc3Cl)coc2c1 (configuration not stated) ?
12-LOX inh: 37%

How did COCCn1ncc(N2CCC(C(=O)NCc3nc4ccccc4n3C)C2)cc1=O (configuration not stated) do in these assays?
12-LOX inh: 79%

Results for CC(=O)NCCNc1ncnc2ccc(-c3ccc4c(c3)OCO4)cc12 ?
DT40 TDP1 no CPT: inconclusive; TDP1 cell CPT: 16µM*; RORgamma inh: inconclusive; 12-LOX inh: -15%; VP16 counter: -3%

How did O=C(c1cnc(C2CC2)nc1)N1CCC2(CCNCC2CO)CC1 (configuration not stated) do in these assays?
12-LOX inh: 122%

What do the screens show for `Cc1ccccc1NC(=O)Cn1cnc2c(cnn2-c2ccc(F)cc2)c1=O`?
12-LOX inh: -25%

How did CCOC(=O)c1c(CSc2ccccc2)n(C)c2cc(Br)c(OCC(O)CNC(CO)(CO)CO)cc12 (configuration not stated) do in these assays?
DT40 TDP1 no CPT: 15µM*; TDP1 cell CPT: inconclusive; ELG1 DNA repair: inconclusive; RORgamma inh: -35%; 12-LOX inh: -15%; VP16 counter: inconclusive

What do the screens show for `CCOC(=O)C(=CNc1cccnc1Oc1ccc(C)c2c1CCC2)C(=O)OCC`?
DT40 TDP1 no CPT: 21µM*; TDP1 cell CPT: 15µM*; ELG1 DNA repair: 15µM*; RORgamma inh: -3%; 12-LOX inh: inconclusive; VP16 counter: 0%

Results for C=CCN(c1ccccc1)S(=O)(=O)c1cccc(C(=O)NC2CCN(Cc3ccccc3)CC2)c1 ?
DT40 TDP1 no CPT: 18µM*; TDP1 cell CPT: 13µM*; ELG1 DNA repair: -29%; 12-LOX inh: -22%

What do the screens show for `CCN(CC)C(=O)c1cccc(-c2csc(C(C)(O)c3cccc(OC)c3)n2)c1` (configuration not stated)?
DT40 TDP1 no CPT: 23µM*; TDP1 cell CPT: 18µM*; 12-LOX inh: 4%

How did CC(C)CN(CC(C)C)CC(O)Cn1cc(/C=C/C(=O)c2ccccc2)c2ccccc21 (configuration not stated) do in these assays?
DT40 TDP1 no CPT: 4.6µM*; TDP1 cell CPT: 4.1µM*; 12-LOX inh: inconclusive

How did CC1CN(C(=S)Nc2ccc(SC(F)F)cc2)CC(C)O1 (configuration not stated) do in these assays?
DT40 TDP1 no CPT: -14%; TDP1 cell CPT: -15%; ELG1 DNA repair: -5%; RORgamma inh: 11µM*; 12-LOX inh: -12%; VP16 counter: -8%

Results for COc1ccc2c(c1)c1c(c(=O)n(Cc3ccccc3)c(=O)n1CC(=O)NCc1ccccc1)n2C ?
DT40 TDP1 no CPT: -11%; TDP1 cell CPT: -13%; 12-LOX inh: -16%

How did Cc1cc(S(=O)(=O)Nc2ccc3ccccc3c2)c(C)s1 do in these assays?
DT40 TDP1 no CPT: 11µM*; TDP1 cell CPT: 10µM*; ELG1 DNA repair: -13%; RORgamma inh: -40%; 12-LOX inh: -17%; VP16 counter: inconclusive

Results for CN(C)c1nc2c(c(=O)[nH]1)CCN(Cc1ccc(F)c(Cl)c1)CC2 ?
12-LOX inh: 47%

What do the screens show for `O=C(CN(Cc1ccco1)Cc1ccco1)Nc1cc(S(=O)(=O)N2CCCCC2)ccc1Cl`?
DT40 TDP1 no CPT: 12µM*; TDP1 cell CPT: 13µM*; ELG1 DNA repair: 26µM*; 12-LOX inh: 2%

What do the screens show for `O=C(CSc1nc2ccccc2c(=O)n1-c1ccc(F)cc1F)NC1CC1`?
DT40 TDP1 no CPT: inconclusive; TDP1 cell CPT: -10%; 12-LOX inh: -2%

Results for COc1ccc(Cc2c(-c3ccc(F)cc3)nc3c(C)cc(Br)cn23)c(C)c1 ?
DT40 TDP1 no CPT: 18µM*; TDP1 cell CPT: inconclusive; 12-LOX inh: 35µM*

How did COc1ccc(C(NC(=O)c2cccc(-n3cnnc3)n2)C2CC(O)C2)cn1 (configuration not stated) do in these assays?
12-LOX inh: 2%

Results for Cc1cc(C)c(NC(=O)CC(C)(C)CC(=O)O)c(C)c1 ?
12-LOX inh: -41%

How did COc1ccc(-c2noc(-c3ccoc3C)n2)cc1 do in these assays?
DT40 TDP1 no CPT: 18µM*; TDP1 cell CPT: inconclusive; ELG1 DNA repair: inconclusive; RORgamma inh: 25%; 12-LOX inh: -8%; VP16 counter: inconclusive

Source: PubChem BioAssay (National Center for Advancing Translational Sciences (NCATS))
